Assay outcomes from PubChem BioAssay.
Most compounds without a hit are left out; they make up all but 3.8% or so of the library.
rTrxR1 inhibitor: rat TrxR1 inhibition | recombinant rTrxR1, NADPH fluorescence consumption, selenite substrate | Potency, µM (titrated, usually from 114 µM), inactives show at the top dose activity change, negative = inhibition, usual class: inhibitors | 390,000 tested, 1% active | AID 588453; also: nearly all actives have a fitted effect of over 65% in size
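Rat TrxR1 (90 nM in the dispensed reagent) was pre-reduced with 400 uM NADPH for 5 min at room temperature, then incubated with compound for 15 min. After 400 uM selenite was added, NADPH fluorescence (Ex 340/Em 450 nm) was followed for 8 min.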
GLS inhibitor: blocks human kidney-isoform glutaminase activity. 410,000 tested, 0.21% active. Potency, µM (series often up to 45.5 µM), for inactives: at the top dose activity change, negative = inhibition, hits mostly inhibitors. O94925. GLS enzymatic activity, qHTS titration
Target sequence (O94925 whole entry, looked up, canonical isoform): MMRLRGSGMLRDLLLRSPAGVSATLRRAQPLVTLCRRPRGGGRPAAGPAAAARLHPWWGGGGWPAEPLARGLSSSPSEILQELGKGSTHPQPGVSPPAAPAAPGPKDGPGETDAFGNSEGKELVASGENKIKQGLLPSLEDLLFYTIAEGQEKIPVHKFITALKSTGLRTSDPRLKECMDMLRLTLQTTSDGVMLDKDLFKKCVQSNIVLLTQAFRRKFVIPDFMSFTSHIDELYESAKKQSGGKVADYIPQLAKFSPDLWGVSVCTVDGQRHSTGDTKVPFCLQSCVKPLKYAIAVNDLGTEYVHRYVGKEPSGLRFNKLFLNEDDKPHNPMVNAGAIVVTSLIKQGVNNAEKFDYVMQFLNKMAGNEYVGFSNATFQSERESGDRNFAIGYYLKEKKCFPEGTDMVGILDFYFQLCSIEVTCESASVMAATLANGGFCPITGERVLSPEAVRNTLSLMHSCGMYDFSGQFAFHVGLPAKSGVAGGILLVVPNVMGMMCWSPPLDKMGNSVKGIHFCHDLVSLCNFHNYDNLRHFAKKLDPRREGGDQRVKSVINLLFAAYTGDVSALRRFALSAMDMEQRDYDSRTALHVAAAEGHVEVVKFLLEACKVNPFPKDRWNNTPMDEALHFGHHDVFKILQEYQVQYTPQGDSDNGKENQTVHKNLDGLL
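hKGA in 45 mM KH2PO4 pH 8.2, 0.02% Tween-20 with pin-transferred compounds; 1 mM L-glutamine (stock) plus glutamate oxidase/HRP/Amplex Red coupling added. Fluorescence read initially and after 30 min at RT.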
VDR inhibitor: inhibitors of human vitamin D receptor; Potency, µM, for the others: max response, negative = inhibition, most hits filed as inhibitors; 400,000 tested, 0.93% active; P11473; VDR-SRC2-3 peptide fluorescence polarization, 2 h; AID 504847
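Signal is fluorescence polarization, reporting how far test compounds block the interaction of VDR with the SRC2-3 coregulator peptide after a 2 h room-temperature incubation.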
TrxR1 substrate: substrates of rat thioredoxin reductase 1 | 390,000 tested, 0.01% active | Potency, µM (series often up to 114 µM), inactives show at the highest dose activity change, negative = substrate turnover | O89049 | purified TrxR1 substrate turnover, NADPH consumption readout; also: nearly all actives have a fitted effect of over 50% in size
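Rat TrxR1, dispensed at 90 nM, was prereduced with 400 uM NADPH (final) for 5 min at ~22 deg C, then incubated with compound 15 min before 400 uM selenite. A first-read NADPH fluorescence drop versus no-compound background flagged substrates.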
KAT2A inh: inhibitors of human GCN5L2 histone acetyltransferase; 390,000 tested, 0.21% active; GCN5L2 HAT assay, ThioGlo1 CoA-SH fluorescence; Q92830; Potency, µM (top dose mostly 58.9 µM), inactives show at the top dose activity change, negative = inhibition, most hits filed as inhibitors
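Free CoA generated was detected with ThioGlo1 (50uM) fluorescence at Ex340nm/Em540nm, read immediately and after 20 min at room temperature. Enzyme, 20 nM in HEPES pH 7.5 buffer, saw compounds 15 min before adding 75uM H3(1-25) peptide and 70uM acetyl-CoA.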
Sfp PPTase inh: Sfp phosphopantetheinyl transferase inhibition; Q9F4F7; Biochemical Sfp PPTase activity, qHTS; Potency, µM, for the others: largest response in the series, negative = inhibition, usual class: inhibitors; 310,000 tested, 3.5% active; AID 1490;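 also: the enzyme is Sfp with the accession as filed and its product quenches rhodamine fluorescence; 0% = enzyme reaction without inhibitor and -100% = no enzyme wells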
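Sfp 15 nM + cpd, 15 min RT; start w/ rhodamine-CoA 5 uM, BHQ-2-YbbR 12.5 uM (final); 50 mM Hepes pH 7.6, 10 mM MgCl2, 0.01% NP-40, 0.01% BSA; read 525/598 nm at 0 and 30 min.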
Numbers without * were called inactive; ! = a repeat was not active; [ ] = remark or other dose. Calls follow the shape of the dose curve; as a rule, active = well fitted curve in the direction sought with a large enough effect; inconclusive = small, poorly fitted or top-dose-only effect, or another doubt; inactive = no such curve, though single readings can be large; an effect the other way counts as inactive or inconclusive. Unless noted, % is scaled to controls: 0 for no effect and ±100 for the full control effect; potency is read from the fitted curve at half-maximal effect.

Results for N#Cc1nc(Cc2ccccc2)oc1NCCN1CCOCC1 ?
rTrxR1 inhibitor: -16%; GLS inhibitor: 12%; VDR inhibitor: -20%; TrxR1 substrate: -4%; KAT2A inh: -2%; Sfp PPTase inh: 13%

Results for S=c1[nH]nc(-c2ccc(Cl)cc2Cl)n1Cc1ccccc1 ?
rTrxR1 inhibitor: 0%; GLS inhibitor: inconclusive; VDR inhibitor: 28µM*; TrxR1 substrate: 6%; KAT2A inh: -4%; Sfp PPTase inh: inconclusive

What do the screens show for `C=Cc1ccc(Cn2c(C)c(CNCCc3ccccc3C)c(C(=O)O)c2C)cc1`?
rTrxR1 inhibitor: -3%; GLS inhibitor: 8%; VDR inhibitor: 4%; TrxR1 substrate: 0%; KAT2A inh: -4%

How did OC/C(Br)=C(\Br)CO do in these assays?
rTrxR1 inhibitor: 10%; GLS inhibitor: -2%; VDR inhibitor: -10%; TrxR1 substrate: -3%; KAT2A inh: 2%

How did O=C(CC(=O)N/N=C\c1ccc([N+](=O)[O-])cc1)NCCc1ccccc1 do in these assays?
rTrxR1 inhibitor: -5%[57.1 µM]; GLS inhibitor: 7%; VDR inhibitor: 2%; TrxR1 substrate: -1%[57.1 µM]; KAT2A inh: -3%; Sfp PPTase inh: 10%

How did Cc1ccc(NC2c3ccccc3C(=O)N2c2cccnc2)cc1 (stereo not drawn) do in these assays?
rTrxR1 inhibitor: 11%; GLS inhibitor: 1%; VDR inhibitor: 1%; TrxR1 substrate: 3%; KAT2A inh: 2%; Sfp PPTase inh: 18%

Results for CN(C)c1ccc(CC2C(=O)Nc3ccccc32)cc1 (stereo not drawn) ?
rTrxR1 inhibitor: 4%[57.1 µM]; GLS inhibitor: 0%; VDR inhibitor: -13%; TrxR1 substrate: 2%; KAT2A inh: 2%; Sfp PPTase inh: 45µM*

Results for COc1cc2c(C#N)c(N3CCCC3)nc(N)c2c(N)n1 ?
rTrxR1 inhibitor: -26%[57.1 µM]; GLS inhibitor: 11%; VDR inhibitor: 28µM*!; TrxR1 substrate: 16µM*!; KAT2A inh: -3%; Sfp PPTase inh: 4µM*

What do the screens show for `CN(Cc1cccs1)CC(O)COCc1ccco1` (stereo not drawn)?
rTrxR1 inhibitor: -12%; GLS inhibitor: 0%; VDR inhibitor: -8%; TrxR1 substrate: -3%; KAT2A inh: -3%; Sfp PPTase inh: 7%

How did CC(C)CC[n+]1ccn(-c2nc3ccccc3nc2[N-]S(=O)(=O)c2ccccc2)c1 do in these assays?
rTrxR1 inhibitor: 9%; GLS inhibitor: -7%; VDR inhibitor: 11%; TrxR1 substrate: 46%; KAT2A inh: 33%; Sfp PPTase inh: 79µM*

Results for O=[N+]([O-])c1ccc(N2CCN(c3ccc(O)cc3)CC2)cn1 ?
rTrxR1 inhibitor: 6%[57.1 µM]; GLS inhibitor: 10µM*; VDR inhibitor: 11%; TrxR1 substrate: 7%[57.1 µM]; KAT2A inh: 1%; Sfp PPTase inh: 56µM*

How did COc1ccc2c(c1)CC/C(=C\c1ccc(OC)c(Cn3cccn3)c1)C2=O do in these assays?
rTrxR1 inhibitor: -3%; GLS inhibitor: 17%; VDR inhibitor: -6%; TrxR1 substrate: -9%; KAT2A inh: -15%; Sfp PPTase inh: 45µM*

Results for Cn1ncc(S(=O)(=O)Cc2ccccc2)c(Cl)c1=O ?
rTrxR1 inhibitor: 1.1µM*; GLS inhibitor: 11µM*; VDR inhibitor: inconclusive; TrxR1 substrate: 10%[57.1 µM]; KAT2A inh: inconclusive; Sfp PPTase inh: 6.3µM*

Results for CC(=O)c1ccc(OCC(O)CN(C)Cc2cccs2)cc1 (stereo not drawn) ?
rTrxR1 inhibitor: 10%; GLS inhibitor: 13%; VDR inhibitor: 10%; TrxR1 substrate: 2%; KAT2A inh: -1%; Sfp PPTase inh: 56µM*

How did COCCNc1ncnc2ccc(-c3ccccc3C(F)(F)F)cc12 do in these assays?
VDR inhibitor: inconclusive; KAT2A inh: inconclusive; Sfp PPTase inh: 56µM*

How did O=C(/C=C/c1ccco1)Nc1cccc(C(=O)Nc2ccccc2C(=O)O)c1 do in these assays?
rTrxR1 inhibitor: 11µM*; GLS inhibitor: inconclusive; VDR inhibitor: inconclusive; TrxR1 substrate: -8%; KAT2A inh: -28%; Sfp PPTase inh: 56µM*

Results for O=C(COc1ccc(Br)cc1CNC1CCCCC1)NCCc1ccccc1 ?
rTrxR1 inhibitor: 13%; GLS inhibitor: 0%; VDR inhibitor: -22%; TrxR1 substrate: -1%; KAT2A inh: -4%; Sfp PPTase inh: 9%

What do the screens show for `O=c1[nH]c(=S)[nH]c2sccc12`?
rTrxR1 inhibitor: -19%[57.1 µM]; GLS inhibitor: 8%; VDR inhibitor: -24%; TrxR1 substrate: 3%[57.1 µM]; KAT2A inh: -13%; Sfp PPTase inh: 22µM*

Results for O=C(Nc1ccccc1Cl)c1c(F)c(F)c(F)c(F)c1F ?
rTrxR1 inhibitor: -15%; GLS inhibitor: -7%; VDR inhibitor: -15%; TrxR1 substrate: -9%

How did CC1CC(C)CN(CCCNC(=O)c2nn(C)c3c2CS(=O)(=O)c2ccccc2-3)C1 (stereo not drawn) do in these assays?
rTrxR1 inhibitor: 9%; GLS inhibitor: -3%; VDR inhibitor: 13%; TrxR1 substrate: -1%; KAT2A inh: 2%; Sfp PPTase inh: 5%

How did CC(=O)Nc1nonc1-c1nnc(SCc2ccc(Cl)cc2)n1C do in these assays?
rTrxR1 inhibitor: 6%; GLS inhibitor: 5%; VDR inhibitor: -3%; TrxR1 substrate: 4%; KAT2A inh: -4%

How did O=C1NC(=S)S/C1=C\c1ccc(SCc2ccco2)o1 do in these assays?
rTrxR1 inhibitor: 8.9µM*; GLS inhibitor: 11µM*; VDR inhibitor: 45µM*; TrxR1 substrate: -3%; KAT2A inh: 14µM*; Sfp PPTase inh: 20µM*

What do the screens show for `CCOC(=O)[C@H](N)/C=C(\C)CP(=O)(O)O`?
VDR inhibitor: 13%; KAT2A inh: -14%[0.501 µM]; Sfp PPTase inh: 14%

How did CCCCOC(=O)c1ccc(NC(=S)NC(=O)c2ccco2)cc1 do in these assays?
rTrxR1 inhibitor: -20%; GLS inhibitor: 11%; VDR inhibitor: -7%; TrxR1 substrate: -3%; KAT2A inh: 0%; Sfp PPTase inh: -16%

How did Cc1onc(-c2c(F)cccc2Cl)c1C(=O)NCc1ccc2c(c1)OCO2 do in these assays?
rTrxR1 inhibitor: -4%; GLS inhibitor: 3%; VDR inhibitor: -8%; TrxR1 substrate: -7%; KAT2A inh: -9%; Sfp PPTase inh: 17%

Results for CC(C)(C)Cc1nnc(NS(=O)(=O)c2ccc(F)cc2)s1 ?
rTrxR1 inhibitor: 1%; GLS inhibitor: 15%; VDR inhibitor: -1%; TrxR1 substrate: -4%; KAT2A inh: -2%; Sfp PPTase inh: 24%
